This note sets out measurements from PubChem BioAssay AID2685 (National Center for Advancing Translational Sciences (NCATS), 2010).

The campaign covered roughly 320,000 compounds. About 2,100 (0.66%) were called active. Inconclusive results (about 53%) are left out. The sample holds actives, similar compounds and a random draw of the others, so the mix is not that of the screen. Calls follow the shape of the dose curve; as a rule, active = well fitted inhibition curve with a large enough effect in the signal ratio, with a control signal flat (not every such curve was filed as active); inconclusive = small, poorly fitted or top-dose-only effect, or effect the other way, or a change in a side signal; inactive = flat fitted curve, though single readings scatter; the % refers to the signal ratio.
Potency is read from the fitted curve at half-maximal effect.

A short description of the experiment: qHTS Assay for Lipid Storage Modulators in Drosophila S3 Cells.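 As to cell number change: cells counted by Cell Tracker Red CMTPX staining in the red channel.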 As to lipid storage change, negative = inhibition: % is scaled to controls: 0 for no effect and ±100 for the full control effect. The note with it: BODIPY lipid droplet fluorescence, 18-24 h, cells fed with added oleic acid; cell number change: measured here: cell count max response; series mostly up to 46.1 µM; lipid storage change, negative = inhibition: at the top concentration. The essentials:
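Drosophila S3 cells got compounds at several concentrations plus oleic acid (400 uM solution). Laser-scanning cytometry with 488 nm excitation read lipid droplets at 500-530 nm and cells at 575-640 nm. Percent activity was relative to 20 uM Triacsin C.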
For orientation: In qHTS, concentration-response curves come from the screen itself.
With `Cc1ccc(S(=O)(=O)NCc2ccccc2)cc1C(=O)N1CCCCCCC1`, the “lipid storage change, negative = inhibition” value was -14.6% (inactive) and the cell number change is -10.2%.

With `CCN(C(=O)COC(=O)/C(=C/c1ccccc1)n1nnnc1C)C1CCCCC1`, the Potency is 7.31 µM (active) and the cell number change was -1.15%.

As to `O=C(Nc1ccccc1)c1ccc(S(=O)(=O)N2CCCCC2)cc1`, the “lipid storage change, negative = inhibition” value is 1.31% (inactive) and the cell number change is -9.41%.

As to `COc1ccccc1N(/N=C1\Sc2ccccc2C1=O)C(C)=O`, the Potency was 16.4 µM (active) and the cell number change is 3.61%.

Consider `O=C(NCc1ccccc1)C1C2C=CC3(CN(Cc4cccnc4)C(=O)C13)O2` (centres undefined), for which the “lipid storage change, negative = inhibition” value is -17.4% (inactive) and the cell number change is -20%.

Regarding `CCc1ccccc1Nc1nc(N)nc(COC(=O)CCS(=O)(=O)c2ccccc2)n1`, the “lipid storage change, negative = inhibition” value is 28.2% (inactive).

In the case of `COc1ccc(Br)cc1CN(C)C(=O)c1ccc2c(c1)NC(=O)C(C)S2` (centres undefined), the “lipid storage change, negative = inhibition” value is 4.83% (inactive).

For `Nc1ccc(-c2nnc(-c3ccccc3)o2)cc1`, the Potency is 18.4 µM (active).

For `CCC(Sc1nc(N)cc(N)n1)C(=O)O` (centres undefined), the Potency is 20.6 µM (active) and the cell number change was -9.76%.

For the compound `Cc1cc(=O)n2nc(N3CCCC(C(=O)NCc4ccccc4)C3)sc2n1` (centres undefined), the “lipid storage change, negative = inhibition” value was 14.6% (inactive) and the cell number change was -4.61%.

Take `CC1(C)Cc2c(sc(NC(=O)C(=O)NCC3CCCO3)c2C(N)=O)CO1` (centres undefined): the compound was classed as inactive and the cell number change came out at -4.25%.

For `O=C(CSc1nc(-c2ccc(F)cc2)nc2c1Cc1ccccc1O2)Nc1ccc(C(=O)O)cc1`, the “lipid storage change, negative = inhibition” value is 4.47% (inactive) and the cell number change turned out to be -7.56%.

In the case of `O=C(NC12CC3CC(CC(C3)C1)C2)c1cnccn1`, the compound was called inactive and the cell number change is 3.24%.

For the compound `Cc1ccc(NC(=O)CSc2nnc(CNC(=O)c3ccco3)o2)cc1`, the “lipid storage change, negative = inhibition” value is -12.8% (inactive).

Turning to `CCc1ccc(/C=C2\SC(=S)N(CCC(=O)NC3=NCCS3)C2=O)cc1`, the “lipid storage change, negative = inhibition” value was -19.7% (inactive).

Take `O=C(COC(=O)CCOc1ccccc1)NCCC1=CCCCC1`: the compound was classed as inactive and the cell number change was 10.9%.

With `O=C(NCCCCNC(=O)c1cccs1)c1cccs1`, the “lipid storage change, negative = inhibition” value is -20.8% (inactive) and the cell number change was -29%.

For `Cc1ccc(Cl)cc1N(CC(=O)NC1CCCC1)C(=O)c1csnn1`, the Potency is 0.82 µM (active) and the cell number change was 11.3%.

Consider `O=C(N/N=C/c1cccc([N+](=O)[O-])c1)c1ccc(Br)cc1`, for which the “lipid storage change, negative = inhibition” value was -16.9% (inactive) and the cell number change was 0.144%.

Turning to `COC(=O)c1ccc(CNC(=O)CNC(=O)c2sc3ccccc3c2Cl)cc1`, the “lipid storage change, negative = inhibition” value is 5.59% (inactive) and the cell number change turned out to be 3.22%.

`Cc1ccc(S(=O)(=O)N2CC(=O)Nc3ccccc32)c(C)c1NS(C)(=O)=O`: the “lipid storage change, negative = inhibition” value is -1.89% (inactive) and the cell number change turned out to be -8.89%.

As to `c1ccc(CN2CCC(N3CCC(N4CCCCCC4)CC3)CC2)cc1`, the Potency was 0.82 µM (active) and the cell number change amounted to -20.6%.

Take `O=c1c2cc3c(nc2[nH]c(=S)n1-c1ccccc1)CCCC3`: the “lipid storage change, negative = inhibition” value was -3.75% (inactive) and the cell number change was 8.9%.

Take `Cc1noc(C)c1COC(=O)c1csc2c1CCCC2`: the compound was classed as inactive.

`Cc1cc(=O)oc2c(C)c(OC(C)C(=O)N3CC[C@@]4(O)CCCC[C@H]4C3)ccc12` (some centres undefined): the Potency was 0.731 µM (active) and the cell number change was -0.971%.

Turning to `CCC(=O)Nc1ccc(NC(=O)CSc2nnc(-c3ccco3)n2C)cc1`, the “lipid storage change, negative = inhibition” value is -25.5% (inactive) and the cell number change is 8.55%.

For the compound `Cn1cccc1C(=O)C(=O)Nc1ccccc1`, the outcome was inactive and the cell number change was -12.6%.

`CCCCN1C(=O)/C(=c2\sc3nc(=O)c(-c4ccccc4)nn3c2=O)c2ccccc21`: the “lipid storage change, negative = inhibition” value is -21.2% (inactive) and the cell number change is -10.9%.

For the compound `O=C(Nc1ccncc1)C1CCN(S(=O)(=O)c2ccc(Cl)c(C(F)(F)F)c2)CC1`, the Potency was 10.3 µM (active) and the cell number change worked out at 2.68%.

For `N#Cc1ccccc1OCC(=O)NCC(c1ccc(F)cc1)N1CCOCC1` (centres undefined), the compound was classed as inactive and the cell number change turned out to be 17.7%.

For the compound `O=C(NC1CCCCC1)c1cc(-c2ccc(F)cc2)on1`, the Potency was 23.1 µM (active) and the cell number change was 15.8%.

On to `CN1CCN(c2ncnc3sc(-c4ccccc4)cc23)CC1`, for which the “lipid storage change, negative = inhibition” value was 15% (inactive) and the cell number change amounted to 24.2%.

As to `Cc1ncc(CO)c(/C=N/NC(=O)c2ccc(O)cc2)c1O`, the “lipid storage change, negative = inhibition” value was -1.92% (inactive) and the cell number change was 19.8%.

Take `O=[N+]([O-])c1cc2c(cc1Br)CCN2`: the “lipid storage change, negative = inhibition” value is 21.7% (inactive) and the cell number change was -0.505%.

As for `CCCOc1ccc(/C=N/Nc2ccc(C(=O)O)cc2)c(OCCC)c1`, the “lipid storage change, negative = inhibition” value is 15.7% (inactive) and the cell number change was 9.43%.

On to `CCN(CC(=O)Nc1cccc(S(=O)(=O)N2CCOCC2)c1)Cc1ccccc1`, for which the lipid storage change, negative = inhibition was -10.6% [at 0.0737 µM] (inactive).

Consider `CC(CCc1ccccc1)NC(=O)C1CCN(S(=O)(=O)c2cnc[nH]2)CC1` (centres undefined), for which the “lipid storage change, negative = inhibition” value is 16.3% (inactive).

Take `COc1ccc(C(=O)/C=C/Nc2ccc(S(=O)(=O)Nc3cc(OC)nc(OC)n3)cc2)c(OC)c1`: the Potency was 29.1 µM (active) and the cell number change was found to be 34.2%.

In the case of `COc1ccc(CCN(Cc2ccc(C(C)C)cc2)S(=O)(=O)c2ccc(S(=O)(=O)N(C)C)cc2)cc1OC`, the “lipid storage change, negative = inhibition” value is 0.0067% (inactive) and the cell number change is -3.06%.

Take `CCCCCC(=O)Nc1nc(C)c(-c2csc(Nc3ccc(Cl)cc3)n2)s1`: the “lipid storage change, negative = inhibition” value was 3.71% (inactive) and the cell number change was -19%.

With `Cc1ccc(S(=O)(=O)N2CCC(=O)N(CCOCc3ccccc3C)CC2)cc1`, the “lipid storage change, negative = inhibition” value is 27.7% (inactive) and the cell number change is -1.04%.

Regarding `CSc1sc(C(=O)OC(C)C)c2c1C(=O)CC(C)(C)C2`, the compound was classed as inactive and the cell number change is -5.28%.

With `CN(C(=O)c1ccc(NC(=O)c2ccco2)cc1)c1ccccc1`, the Potency was 8.2 µM (active) and the cell number change was 5.45%.

`CN(CCCNC(=O)CSc1cc(=O)n(C)c2ccc(Cl)cc12)Cc1ccccc1`: the “lipid storage change, negative = inhibition” value was 1.37% (inactive) and the cell number change was -6.41%.

As to `COc1ccc2oc(C(=O)OC(C)C(=O)N3CCC(C)CC3)c(C)c2c1` (centres undefined), the “lipid storage change, negative = inhibition” value is -4.24% (inactive) and the cell number change is -13.1%.

Turning to `Cc1nc2nc[nH]n2c(=O)c1CCOC(=O)c1ccccc1F`, the call was inactive and the cell number change is -14.3%.

`c1ccc(CCCNCC2COc3ccccc3O2)cc1` (centres undefined): the “lipid storage change, negative = inhibition” value is 10.6% (inactive) and the cell number change is 19.8%.

Regarding `O=C(O)c1ccc2nc(-c3ccccc3)c(-c3ccccc3)nc2c1`, the “lipid storage change, negative = inhibition” value was -8.03% (inactive) and the cell number change is -2.52%.

Consider `CCN1CCN(Cc2ccc(NC(=O)c3ccc(C)c(/C=C/c4cnc(Nc5cc(N6CCNCC6)nc(C)n5)cn4)c3)cc2C(F)(F)F)CC1`, for which the Potency was 18.4 µM (active) and the cell number change was -17.2%.

With `COCCN1C(=O)N[C@@H](c2ccco2)C(C(C)=O)=C1C`, the “lipid storage change, negative = inhibition” value was -6.07% (inactive) and the cell number change was 3.8%.

On to `O=C(Nc1ccccc1N1CCN(C(=O)c2ccccc2)CC1)c1ccc([N+](=O)[O-])o1`, for which the Potency was 8.2 µM (active) and the cell number change was 11.7%.

Take `Cc1cc(NC(=O)Cn2nc3c(cc2=O)CCCC3)ccc1Br`: the “lipid storage change, negative = inhibition” value was 24.1% (inactive) and the cell number change was 19.1%.

Take `Cc1ccc2nc(SCC(=O)N3CCOCC3)[nH]c2c1`: the outcome was inactive and the cell number change was -6.28%.

On to `O=C(CN1CCCCC1)N1CCCc2ccccc21`, for which the call was inactive and the cell number change was 7.83%.

Take `CC12CC(c3ccccc3O1)C(C(=O)NCc1ccccc1)C(=O)N2` (centres undefined): the Potency is 29.1 µM (active) and the cell number change is 13.7%.

On to `CCCNc1nc2ccccc2c(=O)[nH]1`, for which the outcome was inactive and the cell number change was -7.59%.

For `Cc1cc2nnc(SCC(=O)Nc3cccc(S(=O)(=O)N4CCOCC4)c3)n2c2ccccc12`, the compound was classed as inactive and the cell number change is 5.18%.

Regarding `C[C@H](NC(=O)c1nc[nH]c1C(=O)N(C)Cc1ccccc1)C(=O)OC(C)(C)C`, the Potency is 0.651 µM (active) and the cell number change is 20.3%.

On to `COCCCNC(=O)CS(=O)Cc1nc(-c2ccccc2C)oc1C` (centres undefined), for which the “lipid storage change, negative = inhibition” value was 5.85% (inactive) and the cell number change was found to be -1.92%.

As to `Cc1nc(Nc2ccccc2Br)c2nnn(Cc3ccccc3)c2n1`, the result was inactive and the cell number change is 8.19%.

For `COc1ccccc1CNc1cncnc1`, the “lipid storage change, negative = inhibition” value is -10.3% (inactive) and the cell number change was 7.04%.

For the compound `O=C(NP(=O)(N1CCCC1)N1CCCC1)C1=C(N2CCOCC2)/C(=C/c2cccc([N+](=O)[O-])c2)CC1`, the “lipid storage change, negative = inhibition” value is 19.1% (inactive).

For the compound `Fc1ccc(NC(=S)N2CCc3ccccc32)cc1`, the Potency was 16.4 µM (active) and the cell number change was found to be -10.9%.

In the case of `CC1CCN(CCNC(=S)Nc2ccc(Cl)cc2)CC1`, the outcome was inactive and the cell number change was 5.06%.

Turning to `CCCN1CCC(N2CCCC(C(=O)O)C2)CC1` (centres undefined), the “lipid storage change, negative = inhibition” value was 4% (inactive) and the cell number change came to 9.47%.

On to `O=C(NC(Cc1ccccc1)C(=O)O)/C(=C/c1ccco1)NC(=O)c1cccc([N+](=O)[O-])c1` (centres undefined), for which the “lipid storage change, negative = inhibition” value was -3.12% (inactive) and the cell number change stood at -0.0963%.

`O=C(CSc1ncnc2c1nnn2Cc1ccccc1)NC1CCCC1`: the “lipid storage change, negative = inhibition” value is -19% (inactive) and the cell number change came to -1.92%.

As for `CC(C)c1ccc2[nH]c3nc(SCC(=O)N4CCOCC4)nnc3c2c1`, the “lipid storage change, negative = inhibition” value is -0.666% (inactive) and the cell number change came to -11.8%.

Consider `CC1CCN(C(=O)c2[nH]cnc2C(=O)NCC(=O)OCc2ccccc2)CC1`, for which the result was inactive and the cell number change was determined as 12.3%.
